Compounds with a hit are over-represented: about 3.8% of the library has one in this group of screens.
Mtb FBA inh: Mtb FBA enzyme inhibitors, primary screen, biochemical, fluorescence, strain H37Rv. Fructose-bisphosphate aldolase (Mycobacterium tuberculosis (strain ATCC 25618 / H37Rv)), …. purified M. tuberculosis FBA, fluorescence read-out. inhibition, % at 1 µM. 360,000 compounds, 2.3% hits. AID 588726, 2011; in the data active = inhibition above about 27%
Target sequence (P9WQA3 whole entry, looked up): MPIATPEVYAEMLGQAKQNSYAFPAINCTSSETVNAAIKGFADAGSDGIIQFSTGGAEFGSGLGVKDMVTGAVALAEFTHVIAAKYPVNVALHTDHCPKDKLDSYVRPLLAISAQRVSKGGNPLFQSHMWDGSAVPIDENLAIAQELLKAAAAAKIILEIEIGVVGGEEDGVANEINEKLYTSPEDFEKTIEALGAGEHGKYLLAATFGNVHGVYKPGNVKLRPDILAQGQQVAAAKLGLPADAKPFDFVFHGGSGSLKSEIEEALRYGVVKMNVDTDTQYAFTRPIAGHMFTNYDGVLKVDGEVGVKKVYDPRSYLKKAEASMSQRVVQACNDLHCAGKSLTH
PrP UTR inh: inhibition of PrP 5' UTR reporter expression; cell-based PrP 5' UTR mRNA reporter, plate reader; inhibition, % (test concentration not listed); 340,000 compounds, 0.35% hits; in the data active = inhibition above about 52%
GDH-TPI counter: GDH-TPI coupling enzyme inhibitors, primary screen, artefact control for M. tuberculosis FBA inhibitor project, biochemical, absorbance, full deck; GDH-TPI coupled enzyme counterscreen, NADH absorbance; AID 588335, 2011; inhibition, % at 4.8 µM; 360,000 compounds, 1.2% hits; in the data active = inhibition above about 30%
Y pestis TopoI: Yersinia pestis topoisomerase I inhibitors, primary screen, biochemical, cleavage product accumulation, plate reader, single point. DNA topoisomerase I (Yersinia pestis CO92). AID 504884, 2011. 360,000 compounds, 0.064% hits. activity, % at 10 µM. Y. pestis Topo-I cleavage product accumulation; in the data active = activity above about 50%, passing the limit was not always enough
PrPC surface inh: inhibitors of human cell surface prion protein PrPC, primary screen, cell-based, TR-FRET; Major prion protein (Homo sapiens), P04156; TR-FRET read-out; inhibition, % at 13.8 µM; 370,000 compounds, 0.43% hits; in the data active = inhibition above about 24%
Mtb hypoxia rep: PubChem AID 1159583; M. tuberculosis hypoxia-regulated fluorescent reporter, fluorescence; fluorescence inhibition, % (no concentration beside the values); 300,000 compounds, 0.1% hits; in the data active = fluorescence inhibition mostly above about 23%, no sharp cut-off; inactive = mostly below about 17%
Hits are given with their value; n = inactive; x = not tested or not shown; + = active, no number.

SMILES	Mtb FBA inh	PrP UTR inh	GDH-TPI counter	Y pestis TopoI	PrPC surface inh	Mtb hypoxia rep
O=C(Cc1ccc([N+](=O)[O-])cc1)c1c(O)cc(O)cc1O	n	n	35	n	n	n
CCC(=O)NC(=S)Nc1ccc(NC(=O)c2cc3ccccc3o2)c(OC)c1	n	n	32	n	n	n
Cc1ccc(/C=C(\C#N)C(=O)NC(C)C)o1	n	n	65	n	n	n
O=C(c1cccc(NS(=O)(=O)c2cccc([N+](=O)[O-])c2)c1)N1CCOCC1	156.4	n	n	n	n	n
Cc1cc(NC(=O)COC(=O)c2nccnc2N)n(-c2ccccc2)n1	129	n	n	n	n	n
O=C(COC(=O)c1cc(-c2cccc3ccccc23)nc2ccccc12)NC1CCS(=O)(=O)C1 (stereo not drawn)	n	n	n	n	n	n
O=C(COC(=O)C=Cc1cccc(F)c1)Nc1ccccc1	x	x	x	x	x	n
COc1cc2nc(N3CCN(C(=O)C4CCCO4)CC3)nc(N)c2cc1OC (stereo not drawn)	112	n	n	n	n	n
CCOC1OC(C(=O)NCc2ccccc2)=CC(c2cn(C(C)=O)c3ccccc23)C1CCCO (stereo not drawn)	x	x	x	x	x	n
O=C1N/C(=N/N=Cc2ccco2)SC1Cc1ccccc1 (stereo not drawn)	x	x	x	x	x	n
Cc1c(C(=O)OCC(=O)NC2CC2)oc2ccc(Br)cc12	n	n	n	n	n	n
O=C(CSc1cccc2cccnc12)NN=Cc1cccnc1	x	x	x	x	x	n
Cc1ccc(/C=C/C(=O)OCC(=O)N(C)c2c(N)n(Cc3ccccc3)c(=O)[nH]c2=O)o1	n	x	38.4	n	n	x
CCc1cc2c(=O)n(-c3ccccc3)c(=S)[nH]c2s1	n	x	32.3	n	n	n
COc1ccc2[nH]c3c(=O)n(/N=C/[C@H]4C(C)C=C(C)CC4C)c(=O)[nH]c3c2c1 (stereo partly drawn)	156	n	n	n	n	x
O=C1CCCCC=CCC(CC(=O)N(CCO)Cc2ccccc2)C(=O)NC(Cc2ccccc2)CO1 (stereo not drawn)	x	x	x	x	x	n
CC(C)=CC(O)C/C(C)=C/COc1ccc2ccc(=O)oc2c1 (stereo not drawn)	83	n	n	n	n	x
CNc1cnc(-c2ccc(C(=O)N3CCOCC3)cc2)cn1	+	x	n	n	n	x
COc1cc2c(C#N)c(N3CCc4ccccc4C3)nc(N)c2c(N)n1	n	n	n	n	n	n
CCc1cc(=O)oc2c3c(cc(OCC(=O)Nc4cccnc4)c12)OC(C)(C)CC3	34	n	n	n	n	x
COc1ccc(-c2cc(=O)oc3cc(OCC(=O)N4C[C@H]5C[C@@H](C4)c4cccc(=O)n4C5)ccc23)cc1	n	n	n	n	n	x
CCN(CC)c1ccc(-c2nc3cnccc3n2C)cc1	n	n	31	n	n	x
CC(=O)n1cc(C=NNC(=O)c2ccccc2Cl)c2ccccc21	x	x	x	x	x	n
Cc1ccc(S(=O)(=O)N2CCOCC2)cc1C(=O)OCC(=O)NCc1ccccc1	n	n	n	n	n	n
COc1cc(OC)c(OC)cc1C=NNC(=O)c1cnccn1	x	x	x	x	x	n
SMILES	Mtb FBA inh	PrP UTR inh	GDH-TPI counter	Y pestis TopoI	PrPC surface inh	Mtb hypoxia rep
CCN=c1scc(C)n1/N=C/c1cc(Br)c(O)c(OC)c1	n	n	32	n	n	x
Cc1nc(C=CC(=O)O)c2cc(C)oc2n1	x	x	x	x	x	n
COC(=O)C1=CN(Cc2ccccc2)C=C(C(=O)OC)C1c1cc(F)ccc1F	121.7	n	n	n	n	n
Cn1cc(C(=O)N/N=C/C(Br)=C/c2ccccc2)ccc1=O	n	n	44	n	n	x
COc1ccc(C2CC(=O)C=C(c3ccc(Cl)c(C(F)(F)F)c3)C2)cc1 (stereo not drawn)	x	x	x	x	x	n
CCc1nn(CC(=O)NCCN2CCN(C)CC2)c(=O)c2cc3c(OC)cccc3n12	+	n	n	n	n	n
CCOCCCNCc1ccc(OC)cc1	n	n	n	n	n	n
O=C(CC1CC=CCCCC(=O)OCC2CCCN2C1=O)NC(CO)Cc1ccccc1 (stereo not drawn)	x	x	x	x	x	n
CCCn1c(N/N=C\C=C\c2ccccc2)nc2c1c(=O)[nH]c(=O)n2C	n	n	31.1	n	n	x
O=C(COc1ccc(Br)cc1)NN=C1SCC(=O)N1Cc1ccccc1	x	x	x	x	x	n
O=c1oc2cc(O)ccc2c2c1CCCC2	+	n	n	n	n	n
Cc1ccccc1-n1c(=O)c(C#N)cc2c(=O)n3ccccc3nc21	+	n	n	n	n	n
Clc1cccc(-c2cccc3nccn23)c1	+	x	n	n	n	x
O=c1c2ccccc2[nH]c2ccc(F)cc12	156	n	n	n	n	n
CCOC(=O)c1c(N=Cc2cc(OC)cc([N+](=O)[O-])c2O)sc(C)c1C	x	x	x	x	x	n
CCc1ccc(C=C2SC(=S)N(CCC(=O)NC3=NCCS3)C2=O)cc1	x	x	x	x	x	n
Clc1ccc(COn2c(-c3ccc(Cl)cc3)nc3ccccc32)cc1	n	n	n	n	n	n
Cc1cc(=O)oc2cc(O)ccc12	+	n	n	n	n	x
COc1ccc2c(Cl)c(C(=O)N/N=C3\CCCC(=O)C3)sc2c1	n	n	34.1	n	n	x
O=C(O)C1CCCC[C@H]1C(=O)Nc1ncc([N+](=O)[O-])s1 (stereo partly drawn)	n	n	31	n	n	x
Nc1nccnc1C(=O)OCC(=O)NNC(=O)c1ccccc1	160	n	n	n	n	n
COc1cc(OC)c(OC)cc1C=NNc1ncnc2c1[nH]c1ccc(C)cc12	x	x	x	x	x	n
CC(=NNC(=O)c1nnn(-c2nonc2N)c1CN1CCOCC1)c1ccc(CC(C)C)cc1	x	x	x	x	x	n
NC(=O)c1cccc(-c2cccc3nccn23)c1	n	x	n	n	n	x
COc1ccc(C(=O)NCCNc2nc3cc(C)cc(C)c3cc2C#N)cc1	x	x	x	x	n	x
C#CCOCCOCCOCCNc1nc(N2CCN(C(=O)C(CCCCN)n3cc(C(N)C(C)CC)nn3)CC2)nc(N2CCN(C(=O)C(CCCN=C(N)N)n3cc(C(N)C(C)CC)nn3)CC2)n1 (stereo not drawn)	x	x	x	x	x	n
CCOC(=O)C(C)N1N=C(/C=C/c2ccc(C)cc2)CCC1=O (stereo not drawn)	n	n	39	n	n	n
COc1ccc(-c2cc(C(=O)Nc3ccc(S(=O)(=O)Nc4onc(C)c4C)cc3)c3ccccc3n2)cc1OC	n	n	42	n	n	n
COc1cc2c3nnc(-c4ccc(F)cc4)c-3cn(Cc3ccc(C)cc3)c2cc1OC	n	n	n	n	n	n
C=CC1c2ccccc2N(S(=O)(=O)c2ccc(C)cc2)C(c2ccccc2C(F)(F)F)C1(C#N)C#N (stereo not drawn)	x	x	x	x	x	n
